These results are taken from PubChem BioAssay (NCATS).

“And” between values parts separate entries of the source, which are not always exact repeats. Identical values can stand only once. Values without a mark were called inactive. Records with an inconclusive call do not appear. The source made the active and inactive calls. Unless noted, the call rests on the fitted dose curve; in most records, active means well fitted curve in the direction sought with a large enough effect; inconclusive means small, poorly fitted or top-dose-only effect, or another doubt; inactive means no such curve, though single readings can be large; an effect the other way counts as inactive or inconclusive.

The nature of test [1]: AP1 Signaling Pathway (AID 357; active means well fitted curve in either direction with a large enough effect, not every such curve was filed as active;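 further: ME-180 reporter cells stimulated with EGF at its EC50 level; on the % scale 0 is the no-effect control and ±100 the full control effect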). To be noted: ME-180 AP-1-bla reporter, EGF-induced, beta-lactamase ratio, 5 h; at 7.69 µM (top of the series) unless noted. In short, it runs like this:
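Modulation of EGF-driven AP-1 transcription was assessed with a beta-lactamase reporter in ME-180 cells. Compound and EC50 EGF were co-incubated 5 hours at 37 °C before 2.5-hour CCF4 loading at room temperature and dual-emission reading.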

Test [2] deals with Cytochrome P450 1A2 (Homo sapiens) (UniProt P05177). Kind of test: p450-cyp1a2 (AID 410; calls by dose curve; further: potency means the concentration at half of the fitted maximal effect;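 on activity change, negative = inhibition: -100% = full effect of reference inhibitor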). In short, it runs like this:
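Luminescent readout of luciferin formed from Luciferin-ME by human CYP1A2; data normalized against complete inhibition by 57 uM furafylline. Enzyme 20nM, substrate 100uM at Km, 100mM KPO4 buffer, 60 min reaction at room temperature.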

Test [3] is described as follows: NFAT Signaling Pathway (AID 444; active means well fitted curve in either direction with a large enough effect, not every such curve was filed as active;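 further: carbachol stimulus at about its EC50 of 1 µM final; on the % scale 0 is the no-effect control and ±100 the full control effect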). To be noted: Jurkat NFAT-bla M1, carbachol, beta-lactamase ratio, 5 h; at 7.69 µM (top of the series) unless noted. Put shortly:
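Read-out: CCF4 FRET ratio (460 nm/530 nm) after 1 h RT dye loading, used for %activity and AC50 from titration series. Cells: Jurkat NFAT-β-lactamase/M1 line, treated with compound plus 1 uM carbachol for 5 h, 37 °C.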

Test [4] deals with Glucocorticoid receptor (Homo sapiens) (UniProt P04150). Kind of test: GR-EFC Redistribution (AID 451; calls by dose curve; further: potency means the concentration at half of the fitted maximal effect). To be noted: CHO-K1 GR-EFC translocation, beta-gal luminescence, 2 h. Put shortly:
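Translocation of GR-ED fusion to nuclear EA restores b-gal, read by luminescence after 1 h room-temperature detection. Engineered CHO-K1 biosensor cells, 1,000/well, exposed 2 h at 37 C to titrations up to 46 uM final.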

The target of test [5] is Mitogen-activated protein kinase 10 (Mus musculus) (UniProt Q61831). Kind of test: JNK3 AlphaScreen Assay (AID 530; active means well fitted curve in either direction with a large enough effect, not every such curve was filed as active;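 further: kinase came from lysate of stimulated human HepG2 cells; signal reports phosphorylation of biotinylated GST-cJun 1-79 at Ser73 with 10 µM ATP; on the % scale 0 is the no-effect control and ±100 the full control effect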). Put shortly: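 Compound titrations were preincubated 15 minutes at room temperature with substrate, antibody and pre-activated JNK3-containing HepG2 lysate. Reactions were started with 10 uM ATP and stopped with EDTA-containing bead buffer for AlphaScreen detection.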
A general note: In Alpha technology, singlet oxygen from a donor bead excites a nearby acceptor bead.

The target of test [6] is 3',5'-cyclic-AMP phosphodiesterase 4B (Homo sapiens) (UniProt Q07343). Kind of test: qHTS Assay for Inhibitors of PDE-IV (AID 607; active means well fitted activation curve with a large enough effect in the main read-out, with a control signal flat, not every such curve was filed as active; further: % of control where 0% means no effect). In short, it runs like this:
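ACTOne HEK293 cells carry a modified cAMP-gated CNG channel and express endogenous PDE4; plated 1000 cells/well, compounds up to 22.9 uM final. Membrane-potential dye fluorescence (ex 535/em 590) was read; parental cells received 10 uM forskolin + 100 uM RO 20-1724.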
Background: Quantitative high-throughput screening tests each substance at several concentrations.

Test [7] deals with Guanine nucleotide-binding protein G(i) subunit alpha-1 (Homo sapiens) (UniProt P63096). Kind of test: qHTS Assay for Inhibitors of RGS12 GoLoco Motif Activity (Green Fluorophore) (AID 879).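 Further: 0% = labeled peptide with Gαi1 and full inhibition = labeled peptide alone without protein; negative values mean loss of peptide binding seen as reduced polarization.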 Put shortly:
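Fluorescence polarization assay: 50 nM Gαi1 with 10 nM FITC-labeled RGS12 GoLoco peptide in 10 mM Tris pH 7.5, 150 mM NaCl, 0.1 mM GDP, 0.05% NP40, 10 min at room temperature with compound.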

Test [8] deals with Cytochrome P450 2C9 (Homo sapiens) (UniProt P11712). Kind of test: qHTS Assay for Inhibitors and Substrates of Cytochrome P450 2C9 (AID 883). Further: on the % scale 0 is the no-effect control and ±100 the full control effect; nearly all actives have a fitted effect of over 60% in size. In short, it runs like this:
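Inhibition of CYP2C9 is scored as loss of luminescence, with 57uM sulphaphenazole defining 100% inhibition. Substrate Luciferin-H is used at 100uM, equal to its KM; enzyme at 10nM in 25mM KPO4, 60 min at 37C with NADPH regeneration.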

Test [9] addresses Cytochrome P450 3A4 (Homo sapiens) (UniProt P08684). As to the kind of experiment: qHTS Assay for Activators of Cytochrome P450 3A4 (AID 885). Further: nearly all actives have a fitted effect of over 65% in size. In short, it runs like this: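 20nM CYP3A4 + 25uM Luciferin-PPXE (=KM), 200mM KPO4; cpd 10 min RT; NADPH regen, 60 min RT; stop w/ detection buffer, 20 min; luminescence. Normalized to 57 uM ketoconazole.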
Test [10] deals with Cytochrome P450 2D6 (Homo sapiens) (UniProt P10635). As to the kind of experiment: qHTS Assay for Inhibitors and Substrates of Cytochrome P450 2D6 (AID 891).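 Further: luciferin methyl ether substrate demethylated by CYP2D6 with NADPH regeneration; on the % scale 0 is the no-effect control and ±100 the full control effect; nearly all actives have a fitted effect of over 60% in size.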 Put shortly:
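Human CYP2D6 (5 nM) with 30 uM Luciferin-ME EGE (at Km) in 100 mM KPO4, compound preincubated 10 min, then NADPH regeneration system for 60 min at room temperature. Luciferin read by luminescence; normalized to 1.43 uM quinidine.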

Test [11] concerns the target Cytochrome P450 2C19 (Homo sapiens) (UniProt P33261). As to the kind of experiment: qHTS Assay for Inhibitors and Substrates of Cytochrome P450 2C19 (AID 899). Further: on the % scale 0 is the no-effect control and ±100 the full control effect; nearly all actives have a fitted effect of over 60% in size. In short, it runs like this: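 5nM enzyme + 10uM Luciferin-H EGE (=KM), 50mM KPO4; cpd pin-transferred, 10 min 37C; NADPH regen, 60 min 37C; stopped w/ luciferin detection reagent, 20 min; luminescence. Normalized to 57uM ketoconazole (AC100).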

Test [12] in a line: qHTS Assay for Identification of Small Molecule Antagonists for Thrombopoietin (TPO) Signaling Pathway (AID 918). Further: potency means the concentration at half of the fitted maximal effect; nearly all actives have a fitted effect of over 60% in size. The conditions noted are these: TPO-dependent cell signaling reporter, antagonist mode. Put shortly:
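Ba/F3 (murine, hTPO-R, GPIIb-luc reporter); overnight IL-3 withdrawal; cpd + TPO 26 pM final (EC50); 24 h 37 C/5% CO2; Steadylite luminescence after 10 min RT.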

Test [13] deals with Pyruvate kinase (Leishmania mexicana) (UniProt Q27686). As to the kind of experiment: qHTS Validation Assay for Inhibitors of Leishmania Mexicana Pyruvate Kinase (AID 945).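 Further: 0% = DMSO only neutral control wells.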 In short, it runs like this: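 The enzyme is a highly purified E451W mutant of LmPYK used at 0.2 nM. It converts 0.5 mM PEP and 0.1 mM ADP over 1 h at room temperature; product ATP is quantified by luciferase luminescence relative to DMSO controls.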

The target in test [14] is Pyruvate kinase PKM (Homo sapiens) (UniProt P14618). As to the kind of experiment: qHTS Assay for Activators of Human Muscle Pyruvate Kinase (AID 954; active means well fitted curve in the direction sought with a large enough effect, not every such curve was filed as active;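 further: 0% = uninhibited enzyme and -100% = no enzyme or full thiadiazolimine inhibition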). In short, it runs like this:
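Luminescence from a luciferase ATP-detection/stop reagent reported PKM2 activity. Reactions contained 0.1 nM purified human enzyme, 0.5 mM PEP, 0.1 mM ADP and 7 mM MgCl2 at pH 7.2, run 1 h at RT.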

Test [15] addresses Alpha-galactosidase A (Homo sapiens) (UniProt P06280). As to the kind of experiment: Counterscreen for Glucocerebrosidase Inhibitors: qHTS Assay for Human alpha-Galactosidase at pH 4.5 (AID 992). Further: 0% is about no effect. In short, it runs like this: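 Enzyme at 2 nM final was combined with compound (0.7 nM to 77 uM) and 80 uM 4-methylumbelliferyl alpha-D-galactopyranoside in 50 mM citric acid, 0.005% Tween-20, pH 4.5. After 20 min at room temperature, fluorescence was read (Ex 365/Em 440 nm); AC50 came from Hill fits.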
A general note: A counterscreen serves to expose hits that act by an unwanted route or on another target.

The target in test [16] is alpha-glucosidase (Oryza sativa, rice) (UniProt Q653V4). As to the kind of experiment: Counterscreen for Glucocerebrosidase Inhibitors: qHTS Assay for Rice alpha-Glucosidase at pH 5.0 (AID 997).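 Further: 0% = full activity with enzyme and -100% = basal without enzyme.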 In short, it runs like this:
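Rice alpha-glucosidase (4 nM final) with 400 uM 4-methylumbelliferyl-alpha-D-glucopyranoside in citrate buffer pH 5.0, 20 min at room temperature, stopped at pH 10; fluorescence 365/440 nm, compounds 0.7 nM–77 uM, AC50 from Hill fits.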

The target in test [17] is Glucocorticoid receptor (Homo sapiens) (UniProt P04150). As to the kind of experiment: GR-GFP Redistribution (AID 450;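 active means compounds whose dose series gives a full or clear partial fitted curve of increased nuclear translocation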; further: potency means the concentration at half of the fitted maximal effect). To be noted: U2OS GR-GFP nuclear translocation, laser cytometry, 2 h.
Test [18] can be described thus: Stat Signaling Pathway (AID 446; active means well fitted curve in either direction with a large enough effect, not every such curve was filed as active;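 further: ME-180 cervical cancer cells given 40 pM IL-6 alongside compound; SIE-controlled beta-lactamase reporter measured as 460/530 nm FRET emission ratio; on the % scale 0 is the no-effect control and ±100 the full control effect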). To be noted: ME-180 SIE beta-lactamase reporter, IL-6 stimulated, 5 h. Put shortly: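 ME-180 SIE-bla cells; overnight plating; cpd + IL-6 40 pM, 5 h, 37 C; LiveBLAzer 2.5 h RT; 460/530 nm emission ratio. Normalized to 300 pM IL-6 and 125 nM JAK inhibitor controls.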
A short description of test [19]: qHTS Assay for Identification of Small Molecule Agonists for Thrombopoietin (TPO) Signaling Pathway (AID 917). Further: on the % scale 0 is the no-effect control and ±100 the full control effect. In short, it runs like this:
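Luminescence from a Glycoprotein IIb promoter–driven luciferase reporter served as read-out in murine Ba/F3 cells carrying the human TPO receptor. Cells, deprived of IL-3 overnight, received compounds with 26 pM TPO and were incubated 24 hrs at 37 C.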

Setting [20] is: at 7.69 µM (top of the series) unless noted.

Cytochrome P450 3A4 (Homo sapiens), sequence (P08684 whole entry, looked up): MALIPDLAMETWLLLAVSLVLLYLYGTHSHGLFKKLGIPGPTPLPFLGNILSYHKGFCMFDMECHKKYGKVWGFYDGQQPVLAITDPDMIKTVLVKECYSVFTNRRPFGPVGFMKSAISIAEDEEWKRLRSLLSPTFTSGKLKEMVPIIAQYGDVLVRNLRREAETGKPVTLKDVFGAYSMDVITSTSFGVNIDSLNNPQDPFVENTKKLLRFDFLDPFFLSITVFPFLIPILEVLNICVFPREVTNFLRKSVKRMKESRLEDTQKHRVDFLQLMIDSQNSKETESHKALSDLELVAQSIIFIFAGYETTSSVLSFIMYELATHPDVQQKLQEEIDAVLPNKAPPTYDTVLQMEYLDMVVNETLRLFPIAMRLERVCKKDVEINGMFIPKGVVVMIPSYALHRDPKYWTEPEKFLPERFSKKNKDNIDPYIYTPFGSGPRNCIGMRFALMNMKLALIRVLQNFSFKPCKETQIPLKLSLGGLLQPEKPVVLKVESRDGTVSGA
Alpha-galactosidase A (Homo sapiens), sequence (P06280 whole entry, looked up): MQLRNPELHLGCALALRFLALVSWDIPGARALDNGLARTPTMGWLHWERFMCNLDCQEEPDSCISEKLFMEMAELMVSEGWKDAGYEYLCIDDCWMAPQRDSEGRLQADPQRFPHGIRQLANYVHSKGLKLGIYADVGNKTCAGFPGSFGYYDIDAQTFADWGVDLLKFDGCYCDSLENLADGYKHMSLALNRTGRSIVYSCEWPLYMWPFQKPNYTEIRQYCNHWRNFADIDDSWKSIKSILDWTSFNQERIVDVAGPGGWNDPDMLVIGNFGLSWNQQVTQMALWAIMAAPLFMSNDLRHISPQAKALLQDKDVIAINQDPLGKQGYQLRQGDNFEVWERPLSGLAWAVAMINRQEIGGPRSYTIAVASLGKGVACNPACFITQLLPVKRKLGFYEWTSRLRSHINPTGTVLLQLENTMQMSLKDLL
Glucocorticoid receptor (Homo sapiens), sequence (P04150 whole entry, looked up, the tested form may be a part): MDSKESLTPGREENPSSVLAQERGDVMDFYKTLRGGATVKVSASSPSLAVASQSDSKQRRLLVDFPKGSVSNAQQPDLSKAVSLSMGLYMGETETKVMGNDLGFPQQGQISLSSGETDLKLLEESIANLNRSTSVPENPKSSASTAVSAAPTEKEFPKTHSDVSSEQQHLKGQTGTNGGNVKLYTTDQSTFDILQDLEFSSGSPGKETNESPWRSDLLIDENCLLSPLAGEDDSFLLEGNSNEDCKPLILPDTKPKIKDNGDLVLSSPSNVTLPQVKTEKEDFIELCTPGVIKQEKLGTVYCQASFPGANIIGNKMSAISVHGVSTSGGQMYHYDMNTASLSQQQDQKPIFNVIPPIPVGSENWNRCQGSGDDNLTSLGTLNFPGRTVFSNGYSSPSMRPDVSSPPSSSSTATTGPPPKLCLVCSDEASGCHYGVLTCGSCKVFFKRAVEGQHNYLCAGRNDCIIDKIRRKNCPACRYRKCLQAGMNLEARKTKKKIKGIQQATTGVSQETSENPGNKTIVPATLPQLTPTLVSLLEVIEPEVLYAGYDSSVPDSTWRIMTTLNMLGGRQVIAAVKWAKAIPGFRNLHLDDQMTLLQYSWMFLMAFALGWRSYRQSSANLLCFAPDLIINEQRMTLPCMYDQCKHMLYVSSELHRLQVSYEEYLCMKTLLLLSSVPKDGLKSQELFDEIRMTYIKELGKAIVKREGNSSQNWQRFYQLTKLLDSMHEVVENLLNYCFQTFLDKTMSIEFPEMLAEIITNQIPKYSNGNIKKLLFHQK
Pyruvate kinase PKM (Homo sapiens), sequence (P14618 whole entry, looked up): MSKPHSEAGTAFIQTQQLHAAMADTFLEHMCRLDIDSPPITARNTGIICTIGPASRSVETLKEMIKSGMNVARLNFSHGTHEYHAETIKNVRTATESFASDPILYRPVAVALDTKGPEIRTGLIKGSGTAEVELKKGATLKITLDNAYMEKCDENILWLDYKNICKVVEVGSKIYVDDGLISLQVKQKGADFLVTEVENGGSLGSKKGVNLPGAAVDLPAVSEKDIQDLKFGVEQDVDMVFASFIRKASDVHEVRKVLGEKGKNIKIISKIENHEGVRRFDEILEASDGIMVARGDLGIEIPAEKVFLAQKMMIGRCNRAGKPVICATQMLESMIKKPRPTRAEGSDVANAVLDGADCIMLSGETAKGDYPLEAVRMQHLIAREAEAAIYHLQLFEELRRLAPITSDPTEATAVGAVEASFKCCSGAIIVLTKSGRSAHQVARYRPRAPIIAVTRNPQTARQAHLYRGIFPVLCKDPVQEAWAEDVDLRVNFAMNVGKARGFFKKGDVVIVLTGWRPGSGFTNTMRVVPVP
Pyruvate kinase (Leishmania mexicana), sequence (Q27686 2-499 E452W): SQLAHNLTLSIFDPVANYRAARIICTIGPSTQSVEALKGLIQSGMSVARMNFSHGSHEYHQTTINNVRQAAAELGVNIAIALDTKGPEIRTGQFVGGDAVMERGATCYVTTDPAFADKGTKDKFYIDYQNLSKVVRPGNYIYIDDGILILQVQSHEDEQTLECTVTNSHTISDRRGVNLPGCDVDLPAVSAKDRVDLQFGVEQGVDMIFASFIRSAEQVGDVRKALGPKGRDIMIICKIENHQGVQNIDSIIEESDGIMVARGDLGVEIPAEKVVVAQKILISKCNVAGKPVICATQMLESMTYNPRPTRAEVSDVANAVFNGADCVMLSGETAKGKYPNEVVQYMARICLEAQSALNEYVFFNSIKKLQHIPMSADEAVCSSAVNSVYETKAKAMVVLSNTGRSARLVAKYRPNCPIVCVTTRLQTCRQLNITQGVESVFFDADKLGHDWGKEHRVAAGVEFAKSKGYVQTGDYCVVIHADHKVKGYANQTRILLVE
Cytochrome P450 2C9 (Homo sapiens), sequence (P11712 whole entry, looked up): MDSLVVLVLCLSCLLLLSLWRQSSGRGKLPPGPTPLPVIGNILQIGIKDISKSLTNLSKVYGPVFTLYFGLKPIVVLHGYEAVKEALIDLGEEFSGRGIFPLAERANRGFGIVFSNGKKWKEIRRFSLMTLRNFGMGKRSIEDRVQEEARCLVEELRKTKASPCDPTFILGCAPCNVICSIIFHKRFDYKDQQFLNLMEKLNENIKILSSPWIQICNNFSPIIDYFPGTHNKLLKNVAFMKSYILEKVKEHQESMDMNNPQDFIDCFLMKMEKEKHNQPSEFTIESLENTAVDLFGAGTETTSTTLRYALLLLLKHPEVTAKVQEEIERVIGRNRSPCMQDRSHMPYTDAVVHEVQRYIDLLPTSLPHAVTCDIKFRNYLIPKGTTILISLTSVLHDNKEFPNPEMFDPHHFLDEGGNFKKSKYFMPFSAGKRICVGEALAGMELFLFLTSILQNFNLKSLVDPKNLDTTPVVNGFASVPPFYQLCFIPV
3',5'-cyclic-AMP phosphodiesterase 4B (Homo sapiens), sequence (Q07343 whole entry, looked up): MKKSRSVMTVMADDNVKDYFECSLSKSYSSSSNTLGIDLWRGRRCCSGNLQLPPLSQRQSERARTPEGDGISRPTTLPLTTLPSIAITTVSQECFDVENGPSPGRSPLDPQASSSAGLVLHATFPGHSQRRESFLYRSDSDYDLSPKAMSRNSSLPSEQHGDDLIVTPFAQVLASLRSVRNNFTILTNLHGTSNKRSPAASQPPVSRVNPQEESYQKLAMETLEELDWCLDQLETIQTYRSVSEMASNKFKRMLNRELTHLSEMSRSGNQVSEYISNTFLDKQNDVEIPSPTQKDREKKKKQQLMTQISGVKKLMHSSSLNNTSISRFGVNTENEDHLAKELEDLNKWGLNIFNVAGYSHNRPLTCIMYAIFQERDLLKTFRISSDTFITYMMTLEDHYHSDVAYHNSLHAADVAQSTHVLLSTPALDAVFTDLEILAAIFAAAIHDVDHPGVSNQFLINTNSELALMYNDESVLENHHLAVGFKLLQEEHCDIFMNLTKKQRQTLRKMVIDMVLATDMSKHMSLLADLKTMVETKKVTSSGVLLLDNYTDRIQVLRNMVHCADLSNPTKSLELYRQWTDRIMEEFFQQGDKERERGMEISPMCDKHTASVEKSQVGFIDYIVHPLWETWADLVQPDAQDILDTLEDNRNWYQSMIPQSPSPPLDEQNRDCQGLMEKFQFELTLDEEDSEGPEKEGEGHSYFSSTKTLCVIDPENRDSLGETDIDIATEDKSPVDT
Cytochrome P450 1A2 (Homo sapiens), sequence (P05177 whole entry, looked up): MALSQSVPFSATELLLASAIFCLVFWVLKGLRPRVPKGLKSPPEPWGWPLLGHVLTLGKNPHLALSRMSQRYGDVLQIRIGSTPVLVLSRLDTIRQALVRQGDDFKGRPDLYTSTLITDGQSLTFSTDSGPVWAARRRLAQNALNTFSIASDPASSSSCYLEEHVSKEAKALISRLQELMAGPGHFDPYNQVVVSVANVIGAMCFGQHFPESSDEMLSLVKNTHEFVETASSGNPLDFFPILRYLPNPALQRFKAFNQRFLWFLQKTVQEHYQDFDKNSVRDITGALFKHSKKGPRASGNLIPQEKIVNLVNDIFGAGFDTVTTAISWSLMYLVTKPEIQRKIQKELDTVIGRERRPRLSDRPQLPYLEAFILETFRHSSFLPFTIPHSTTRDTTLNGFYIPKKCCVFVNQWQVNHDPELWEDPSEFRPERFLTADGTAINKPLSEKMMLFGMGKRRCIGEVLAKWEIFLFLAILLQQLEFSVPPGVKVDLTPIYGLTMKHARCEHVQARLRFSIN
Cytochrome P450 2D6 (Homo sapiens), sequence (P10635 whole entry, looked up): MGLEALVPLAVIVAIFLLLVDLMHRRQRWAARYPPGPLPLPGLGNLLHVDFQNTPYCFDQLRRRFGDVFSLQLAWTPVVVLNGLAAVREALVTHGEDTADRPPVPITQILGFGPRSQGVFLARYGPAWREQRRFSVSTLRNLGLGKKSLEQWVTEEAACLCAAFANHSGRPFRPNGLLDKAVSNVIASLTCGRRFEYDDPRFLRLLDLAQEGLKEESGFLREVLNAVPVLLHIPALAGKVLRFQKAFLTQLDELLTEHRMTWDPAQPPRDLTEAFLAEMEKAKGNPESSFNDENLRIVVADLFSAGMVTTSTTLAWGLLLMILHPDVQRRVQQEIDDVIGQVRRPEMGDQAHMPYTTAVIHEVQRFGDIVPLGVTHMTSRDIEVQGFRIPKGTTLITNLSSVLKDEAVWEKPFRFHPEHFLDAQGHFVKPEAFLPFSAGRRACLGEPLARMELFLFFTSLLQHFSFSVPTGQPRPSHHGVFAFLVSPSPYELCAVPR

Consider `C[C@@]12C(=O)OC(=O)[C@@]1(C)[C@H]1CC[C@@H]2O1`, for which the activity change, negative = inhibition in test [1] is -102% [at 38 µM] (active); in [3], -104% [at 38 µM] (active). The Potency entry in test [2], in [5], in test [6], in test [8], in test [9] and in test [10] was “inactive” each time. Further, the Potency entry in test [11] and in test [16] was “inactive” throughout. In addition, the Potency in [4] was greater than 46 µM; in [12], 3.16 µM (active). Also, the molecule was classed as inactive in test [7], in test [13], in test [14] and in test [15].

Consider `CCC(=O)OCN1C(=O)C=CC1=O`, for which the results for the activity change, negative = inhibition in test [1] and in test [3] were -2.18% and -27.8%, respectively. In addition, the Potency is 3.16 µM (active) in [2], greater than 46 µM in test [17] and greater than 9.22 µM in test [4]. The Potency entry in test [5] and in test [6] was “inactive” in each case.

As to `CC(C)C[C@H]1C(=O)N2CCC[C@@H]2[C@]2(O)O[C@](NC(=O)[C@H]3C=C4c5cccc6[nH]c(Br)c(c56)C[C@H]4N(C)C3)(C(C)C)C(=O)N12`, the activity change, negative = inhibition in test [1] was -28.4% [at 17.2 µM]. The Potency result in test [2], in test [5], in test [6], in [9] and in [16] was “inactive” throughout. Also, the figures for the activity, negative = inhibition in [18] (at 17.2 µM (top of the series)) and in test [18] (at 38 µM (top of the series)) were -20.4% and -18.7%, respectively. In addition, the Potency in test [17] is > 46 µM and > 20.6 µM; in test [4], > 46 µM and > 20.6 µM. The molecule was called inactive in test [13], in test [14] and in [15].

Take `C[C@@H]1C[C@@H]2[C@H]3CCC4=CC(=O)C=C[C@]4(C)[C@]3(Cl)[C@@H](O)C[C@@]2(C)[C@@]1(O)C(=O)CO`: the activity change, negative = inhibition is 12.5% [at 38 µM] in test [1] and 6.53% [at 38 µM] in [3]. Also, the Potency result in test [2], in test [5] and in test [16] was “inactive” in each case. Further, the activity, negative = inhibition in [18] (setting [20]) is 3.18% [at 38 µM]. Besides, the result in [7], in test [19], in [13] and in [15] was inactive.

For `Nc1ccn([C@H]2CC[C@H](CO)O2)c(=O)n1`, the activity change, negative = inhibition is 15.8% [at 38 µM] in test [1] and 5.71% [at 38 µM] in test [3]. Also, the Potency entry in test [2], in test [5], in [6], in test [8], in test [10] and in test [11] was “inactive” throughout. Further, the activity, negative = inhibition in test [18] (setting [20]) was -0.228% [at 38 µM].

Turning to `C[N+]1(CCC[N+]2(C)C[C@H]3[C@H](C2)[C@H]2C=C[C@@H]3CC2)CCOCC1` (stereo partly specified), the activity change, negative = inhibition in test [1] is 0.978%; in test [3], 1.42%. Further, the Potency entry in test [2], in test [5] and in test [6] was “inactive” in each case.

In the case of `CC[C@H](C)[C@@H]1O[C@]2(CC[C@@H]1C)C[C@H]1C[C@H](CC=C(C)[C@@H](O[C@H]3C[C@H](OC)[C@H](O[C@H]4C[C@H](OC)[C@H](O)[C@H](C)O4)[C@H](C)O3)[C@@H](C)C=CC=C3CO[C@@H]4[C@@H](O)C(C)=C[C@H](C(=O)O1)[C@@]34O)O2`, the values for the activity change, negative = inhibition in test [1] and in test [3] were -14% [at 38 µM] and -10.6% [at 38 µM], respectively. Also, the Potency result in test [2], in test [9] and in [16] was “inactive” each time. The figures for the Potency in test [17], in test [4] and in test [12] were greater than 46 µM, greater than 46 µM and 12.6 µM (active), respectively. Moreover, the molecule was classed as inactive in test [13], in test [14] and in test [15].
